The results in this text go back to PubChem BioAssay AID720602 (Broad Institute, 2013).

Measured potencies and affinities stand elsewhere. Calls of active or inactive are those of the source.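 Rule for the calls: active = signal drop at all three exposure times, half-maximal concentration at most twice the top valid dose; inconclusive = exposure times give differing calls; inactive = inactive at every exposure time.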

This assay in a line: LOX IMVI melanoma cell viability loss, dose response, HRAS target identification, CellTiter-Glo ATP luminescence, 8/24/48 h, dry powder (AID 720602). In general terms: In ATP-based viability assays light output follows the ATP content of the culture.

`CCC(=O)N(c1ccc(OC)c(Cl)c1)C(C(=O)NCCc1ccccc1)c1cccs1` (configuration not stated): the outcome was inactive. As for `Cc1onc(C(=O)N2CCN(C(c3ccncc3)c3ccncc3)CC2)c1[N+](=O)[O-]`, the entry is “inactive”.
